Assay results reported in the supplement of paper PMC8253809.
Several values for one entry are separate records, joined by “and”; a condition that tells them apart may be missing. Equal entries are not always repeated.

Experiments:
Assay in all cases: growth inhibition (% activity, log2 RLU normalised to DMSO / staurosporine); higher = more growth inhibition
Details in all cases: 33 µM
DIPGX29 = tested on: DIPGX29 (H3.3 K27M diffuse intrinsic pontine glioma line)
How it was run: (§1)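 Approved drugs, at a single final concentration of about 33 μM, were applied in triplicate to pHGG cell lines and H9-derived neural stem cells for 7 days at 37 °C, 5% CO2. The growth-inhibition value is the replicate median of log2-transformed CellTiter-Glo luminescence normalised per plate to % activity between solvent and positive control wells.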

DIPGX37 = tested on: DIPGX37 (H3.3 K27M diffuse intrinsic pontine glioma line)
How it was run: as §1

DIPGX7 = tested on: DIPGX7 (H3.3 K27M diffuse intrinsic pontine glioma line)
How it was run: as §1

DIPGX9 = tested on: DIPGX9 (diffuse intrinsic pontine glioma line)
How it was run: as §1

HGGX39 = tested on: HGGX39 (paediatric high-grade glioma line)
How it was run: as §1

HGGX6 = tested on: HGGX6 (H3.3 G34R paediatric high-grade glioma line)
How it was run: as §1

HNSC = tested on: HNSC
How it was run: as §1

SUDIPGIV = tested on: SUDIPGIV (diffuse intrinsic pontine glioma line)
How it was run: as §1

SUDIPGVI = tested on: SUDIPGVI (diffuse intrinsic pontine glioma line)
How it was run: as §1

SUDIPGXIII = tested on: SUDIPGXIII (diffuse intrinsic pontine glioma line)
How it was run: as §1

SMILES | growth inhibition (DIPGX29) | growth inhibition (DIPGX37) | growth inhibition (DIPGX7) | growth inhibition (DIPGX9) | growth inhibition (HGGX39) | growth inhibition (HGGX6) | growth inhibition (HNSC) [%] | growth inhibition (SUDIPGIV) | growth inhibition (SUDIPGVI) | growth inhibition (SUDIPGXIII)
COc1ccccc1OCC(O)COC(N)=O (stereo not drawn) | -0.505% | 1.65% | 0.111% | 0.273% | 0.0917% | 1% | -1.62 | -1% | 0.561% | -0.184%
CCCCOc1ccc(CC(=O)NO)cc1 | 4.76% | 1.97% | 54.5% | 3.15% | 12.5% | 12.9% | 17.1 | 3.36% | -3.3% | -0.824%
O.O.O.O.O=C([O-])CC(O)(CC(=O)[O-])C(=O)[O-].[Li+].[Li+].[Li+] | 1.75% | 1.97% | 1.43% | 0.467% | -0.0466% | -1.34% | 26.2 | 0.611% | 1.36% | -0.99%
Cc1onc(-c2ccccc2)c1C(=O)N[C@@H]1C(=O)N2[C@@H]1SC(C)(C)[C@@H]2C(=O)O | -1.74% | -1.12% | -1.18% | -0.122% | -0.815% | 0.0702% | -4.11 | 0.237% | 0.245% | -1.71%
CN1CCN2c3ccccc3Cc3ccccc3C2C1 (stereo not drawn) | 1.33% | -0.487% | 0.702% | -0.0886% | 2.14% | -2.26% | 2.01 | -0.203% | -0.707% | -2.33%
CCC(NC(C)C)C(O)c1ccc(O)c(O)c1 (stereo not drawn) | 2.91% | 3.09% | 1.03% | 1.97% | 2.82% | 5.22% | 3.15 | 1.08% | 5.58% | 1.21%
O=C(O)c1cccnc1 | 0.555% | 1.13% | 0.846% | 1.6% | 0.355% | 1.52% | -0.701 | -0.463% | 1.65% | -1.24%
N=C(N)NC(=O)c1nc(Cl)c(N)nc1N | 1.79% and -1.36% | 1.85% and 0.649% | 1.7% and 0.904% | 2.64% and 0.337% | 2.38% and 4% | -0.794% and 0.512% | – | 7.17% and 6.85% | 2.25% and 2.53% | -0.984% and -0.159%
COc1cc(Nc2c(C#N)cnc3cc(OCCCN4CCN(C)CC4)c(OC)cc23)c(Cl)cc1Cl | 8.64% | 2.05% | 4.98% | 6.92% | 9.47% | 10.9% | 41.9 | -1.39% | 8.4% | 1.71%
CS(=O)(=O)CCNCc1ccc(-c2ccc3ncnc(Nc4ccc(OCc5cccc(F)c5)c(Cl)c4)c3c2)o1 | 6.23% and 13.7% | 3.79% and 6.67% | 8.64% and 16.6% | 4.74% and 6.77% | 7.08% and 12.7% | 3.29% and 14.5% | – | 3.14% and -0.238% | -6.01% and 3.84% | 0.448% and 1.79%
CN(C)CCCOc1nn(Cc2ccccc2)c2ccccc12 | 13.9% | -2.22% | 24.6% | 5.76% | 18.9% | 14.8% | 40.8 | 18.5% | -1.11% | 0.197%
CCN(CC)CCNC(=O)c1c(C)[nH]c(/C=C2\C(=O)Nc3ccc(F)cc32)c1C | 25.8% | 6.19% | 11.1% | 7.94% | 7.9% | 20.3% | 71.3 | -3.41% | 3.36% | -4.08%
CN[C@@H]1[C@H](O[C@H]2[C@H](O[C@H]3[C@H](O)[C@@H](O)[C@H](N=C(N)N)[C@@H](O)[C@@H]3N=C(N)N)O[C@@H](C)[C@]2(O)C=O)O[C@@H](CO)[C@H](O)[C@H]1O | 0.0944% | -5.46% | 0.411% | -1.2% | 0.505% | -0.72% | -0.954 | -0.137% | -0.665% | 0.85%
CN/C(=N\CCSCc1nc[nH]c1C)NC#N | 0.842% | 1.91% | 1.01% | 0.766% | 1.68% | 1.98% | 0.707 | -0.184% | 2.38% | 0.0177%
